Results as given in PubChem BioAssay (NCATS).
Inconclusive results are not listed. The source made the active and inactive calls. Calls come from the whole dose curve; as a rule, active = well fitted curve in the direction sought with a large enough effect; inconclusive = small, poorly fitted or top-dose-only effect, or another doubt; inactive = no such curve, though single readings can be large; an effect the other way counts as inactive or inconclusive.

Columns and labels:
[1] = molecular target: Rap guanine nucleotide exchange factor 3 (Homo sapiens) (UniProt O95398); assay: Confirmatory qHTS for antagonist of cAMP-regulated guanine nucleotide exchange factor 3 (EPAC1) (AID 1645880); note: nearly all actives have a fitted effect of over 55% in size; note: potency is the fitted concentration of half-maximal effect
Sequence of Rap guanine nucleotide exchange factor 3 (Homo sapiens) (O95398 whole entry, looked up): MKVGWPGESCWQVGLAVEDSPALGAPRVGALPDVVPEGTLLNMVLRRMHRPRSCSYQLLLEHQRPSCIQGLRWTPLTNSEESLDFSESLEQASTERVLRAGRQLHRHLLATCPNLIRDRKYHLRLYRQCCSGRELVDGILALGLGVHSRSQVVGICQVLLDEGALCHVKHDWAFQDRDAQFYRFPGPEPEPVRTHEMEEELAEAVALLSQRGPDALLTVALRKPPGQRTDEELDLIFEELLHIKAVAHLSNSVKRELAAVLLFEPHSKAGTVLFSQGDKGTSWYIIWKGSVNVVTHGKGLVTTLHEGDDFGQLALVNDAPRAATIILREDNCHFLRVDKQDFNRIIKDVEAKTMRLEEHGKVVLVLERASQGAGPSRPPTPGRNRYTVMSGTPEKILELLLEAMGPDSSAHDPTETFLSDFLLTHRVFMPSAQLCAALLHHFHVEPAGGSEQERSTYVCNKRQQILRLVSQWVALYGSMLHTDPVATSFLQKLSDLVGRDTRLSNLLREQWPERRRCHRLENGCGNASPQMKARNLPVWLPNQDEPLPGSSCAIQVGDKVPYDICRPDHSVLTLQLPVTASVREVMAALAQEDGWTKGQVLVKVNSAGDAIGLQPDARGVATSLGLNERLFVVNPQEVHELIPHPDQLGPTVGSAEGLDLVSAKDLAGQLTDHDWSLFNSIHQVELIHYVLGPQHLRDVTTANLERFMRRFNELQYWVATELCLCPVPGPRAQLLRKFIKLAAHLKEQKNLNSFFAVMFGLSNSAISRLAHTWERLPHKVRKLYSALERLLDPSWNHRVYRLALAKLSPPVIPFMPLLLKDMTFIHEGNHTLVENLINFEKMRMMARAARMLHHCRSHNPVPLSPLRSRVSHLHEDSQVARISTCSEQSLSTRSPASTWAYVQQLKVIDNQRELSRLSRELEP
How it was run: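 Nucleotide exchange uses 100 nM EPAC1, 250 nM RAP1B-BODIPY-GDP and 50 uM GDP, with compounds in a concentration-titration series. After 5 min at room temperature, fluorescence (480 nm ex/540 nm em) is read every 5 min for 30 min. Data are normalized to control ATA and DMSO.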

[2] = molecular target: Rap guanine nucleotide exchange factor 3 (Homo sapiens) (UniProt O95398); assay: Confirmatory qHTS for agonist of cAMP-regulated guanine nucleotide exchange factor 3 (EPAC1) (AID 1645881);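 note: EPAC1 catalysed release of BODIPY-GDP from Rap1B seen as fluorescence loss; 100% = effect of cAMP agonist control; nearly all actives have a fitted effect of over 75% in size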
[3] = molecular target: Rap guanine nucleotide exchange factor 4 (Homo sapiens) (UniProt Q8WZA2); assay: Confirmatory qHTS for agonist of cAMP-regulated guanine nucleotide exchange factor 4 (EPAC2) (AID 1645884);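 note: nucleotide exchange releases bodipy-GDP from Rap1 and this lowers its fluorescence; % is set by controls: 0 for no effect and ±100 for the full control effect; nearly all actives have a fitted effect of over 65% in size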
Sequence of Rap guanine nucleotide exchange factor 4 (Homo sapiens) (Q8WZA2 whole entry, looked up): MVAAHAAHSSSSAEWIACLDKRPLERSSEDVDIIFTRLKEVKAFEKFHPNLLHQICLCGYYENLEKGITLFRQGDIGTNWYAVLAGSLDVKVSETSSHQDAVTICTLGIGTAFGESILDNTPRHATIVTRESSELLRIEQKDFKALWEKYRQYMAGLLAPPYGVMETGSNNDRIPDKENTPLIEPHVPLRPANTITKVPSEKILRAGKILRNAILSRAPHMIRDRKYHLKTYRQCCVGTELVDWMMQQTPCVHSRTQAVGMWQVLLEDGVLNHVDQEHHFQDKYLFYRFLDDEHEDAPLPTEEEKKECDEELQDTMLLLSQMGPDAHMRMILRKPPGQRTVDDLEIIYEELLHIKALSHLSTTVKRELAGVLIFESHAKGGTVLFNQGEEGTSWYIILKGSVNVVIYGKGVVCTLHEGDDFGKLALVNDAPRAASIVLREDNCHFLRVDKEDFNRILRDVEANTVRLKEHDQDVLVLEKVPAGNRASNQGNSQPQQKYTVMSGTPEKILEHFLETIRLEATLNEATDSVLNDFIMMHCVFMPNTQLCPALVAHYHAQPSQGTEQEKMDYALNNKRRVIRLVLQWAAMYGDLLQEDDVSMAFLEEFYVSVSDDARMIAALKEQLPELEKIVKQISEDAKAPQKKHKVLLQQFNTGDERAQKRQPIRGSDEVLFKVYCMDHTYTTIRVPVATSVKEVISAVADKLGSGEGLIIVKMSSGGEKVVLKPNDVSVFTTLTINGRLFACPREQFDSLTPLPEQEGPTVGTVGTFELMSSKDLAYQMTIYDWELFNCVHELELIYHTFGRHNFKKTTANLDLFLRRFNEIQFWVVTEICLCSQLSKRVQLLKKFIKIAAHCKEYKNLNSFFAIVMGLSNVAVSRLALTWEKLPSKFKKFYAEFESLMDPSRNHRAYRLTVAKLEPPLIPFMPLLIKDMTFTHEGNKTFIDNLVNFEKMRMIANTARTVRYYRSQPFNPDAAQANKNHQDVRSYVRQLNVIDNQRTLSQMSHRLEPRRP

[4] = molecular target: Rap guanine nucleotide exchange factor 4 (Homo sapiens) (UniProt Q8WZA2); assay: Confirmatory qHTS for antagonist of cAMP-regulated guanine nucleotide exchange factor 4 (EPAC2) (AID 1645885); note: nearly all actives have a fitted effect of over 25% in size; note: potency is the fitted concentration of half-maximal effect; for activity change, negative = inhibition: % is set by controls: 0 for no effect and ±100 for the full control effect
[5] = molecular target: Rap guanine nucleotide exchange factor 3 (Homo sapiens) (UniProt O95398); assay: Counterscreen qHTS for antagonist of cAMP-regulated guanine nucleotide exchange factor 3 (EPAC1) (AID 1645888);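 note: fluorescence loss as bound BODIPY-GDP is released from Rap1B; % of control where 0% means no effect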
How it was run: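 Rap1B–BODIPY-GDP (250 nM) with 50 uM GDP; compounds pin-transferred to 9.74 nM–152 uM final (activator) or from 7.32 nM upwards (inhibitor). Fluorescence Ex/Em 480/540 nm read at 5 and 30 min, then after adding cAMP or buffer, at room temperature.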

O=C1CSC2(C(=O)N(Cc3ccccc3F)c3ccccc32)N1c1ccc(F)cc1 (stereo not given)
inactive: Potency [1] | Potency [2] | Potency [3] | outcome [4] inactive [at 12.7 µM] | Potency [5]

COc1ccc(C)cc1NC(=O)CSc1nc(=O)n(Cc2ccco2)c2c1CCC2
active: Potency [1] 84.9 µM
inactive: Potency [2] | Potency [3] | Potency [4] | Potency [5]

Cc1cscc1-c1ccc(C(=O)Nc2c(C)cccc2C)o1
inactive: Potency [1] | Potency [2] | activation [3] 7.37% [at 17.1 µM, percent relative to cAMP agonist control] | Potency [4] | activity change, negative = inhibition [5] -5.01% [at 30.8 µM]

COc1ccc(CN2C(=O)CN(S(C)(=O)=O)CC2(C)C(=O)Nc2c(C)cccc2C)cc1OC (stereo not given)
inactive: Potency [1] | Potency [2] | activation [3] 5.79% [at 17.1 µM, percent relative to cAMP agonist control] | Potency [4] | activity change, negative = inhibition [5] -5.99% [at 30.8 µM]

O=C(c1ccco1)N(CCC(c1ccccc1)c1ccco1)Cc1ccco1 (stereo not given)
active: Potency [1] 75.7 µM
inactive: Potency [2] | Potency [3] | Potency [4] | Potency [5]

CNC(=O)c1c(NC(=O)C2=COCCO2)sc(C)c1C
inactive: Potency [1] | Potency [2] | Potency [3] | Potency [4] | Potency [5]

COC(=O)c1cc2oc(C)cc2n1Cc1ccc(Br)cc1F
inactive: Potency [1] | Potency [2] | Potency [3] | Potency [4] | Potency [5]

CCOc1ccc(S(=O)(=O)N2CCCCC2)c2ccccc12
inactive: Potency [1] | Potency [2] | Potency [3] | Potency [4] | Potency [5]

Oc1ccc(C2=Nn3c(nnc3-c3ccco3)SC2)cc1O
inactive: Potency [2] | Potency [3] | Potency [4] | Potency [5]
active: Potency [1] 16.9 µM

Cc1nnc(SCc2cccc3ccccc23)s1
inactive: Potency [1] | Potency [2] | Potency [3] | Potency [4] | Potency [5]

CSc1nnc(-c2ccccc2)c(-c2ccccc2)n1
inactive: Potency [1] | Potency [2] | Potency [3] | Potency [5]
active: Potency [4] 19 µM

O=C1C(=Cc2cn(-c3ccccc3)nc2-c2ccc(OCc3ccccc3)cc2)SC(=S)N1CCS(=O)(=O)O
active: Potency [1] 33.8 µM
inactive: Potency [2] | Potency [3] | Potency [4] | Potency [5]

O=C1Nc2ccccc2SC1c1ccccc1 (stereo not given)
inactive: Potency [1] | Potency [2] | activation [3] 3.23% [at 17.1 µM, percent relative to cAMP agonist control] | Potency [4] | activity change, negative = inhibition [5] -15.7% [at 30.8 µM]

Cc1ccc(-c2cc3ccccc3nc2N2CCOCC2)cc1
inactive: Potency [1] | Potency [2] | Potency [3] | Potency [4] | Potency [5]

Cc1[nH]c2ccccc2c1C(c1ccccc1)c1cccs1 (stereo not given)
inactive: Potency [1] | Potency [2] | Potency [3] | Potency [4] | Potency [5]

N#CC1=C(N)SC(N)=C(C#N)C1c1cccc(Oc2ccccc2)c1
active: Potency [1] 67.5 µM
inactive: Potency [2] | Potency [3] | Potency [4] | Potency [5]

Cc1ccc(C(=O)c2cn(Cc3ccccc3)c3nc(C)ccc3c2=O)cc1
inactive: Potency [1] | Potency [2] | Potency [3] | Potency [4] | Potency [5]

Cc1cc(C)c(OCC(=O)Nc2ccccc2N2CCCCC2)c(C)c1
inactive: Potency [1] | Potency [2] | Potency [3] | Potency [4] | Potency [5]

COc1ccc(/C=N/NC(=O)c2cccnc2)cc1CN1CCCc2ccccc21
inactive: Potency [1] | Potency [2] | Potency [3] | Potency [4] | Potency [5]

Cc1cc(O)c(C(=O)/C=C/c2cccc([N+](=O)[O-])c2)c(=O)o1
inactive: Potency [2] | Potency [3] | Potency [4] | Potency [5]
active: Potency [1] 33.8 µM

O=c1cc(O)c2sc3nc(-c4cccnc4)cc(C(F)(F)F)c3c2[nH]1
inactive: Potency [1] | Potency [2] | Potency [3] | Potency [4] | Potency [5]

O=C(c1ccco1)N(Cc1cccc([N+](=O)[O-])c1)c1ccc(Br)cc1
inactive: Potency [1] | Potency [2] | Potency [3] | Potency [4] | Potency [5]

CNC[C@H]1Oc2ccc(NC(=O)Nc3ccccc3)cc2CC(=O)N([C@H](C)CO)C[C@H]1C
inactive: Potency [1] | Potency [2] | Potency [3] | Potency [4] | Potency [5]
